Assay results reported in PubChem BioAssay (NCI).
About 83,000 compounds went through this panel and 20% of them were active in at least one assay; those are over-represented in the sample as a whole.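 The endpoint reported here, percent growth, reads 100 for growth as untreated, 0 for no net growth and -100 for all cells dead.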 Active and inactive are the calls of the source. The calls were made as follows: active = growth percent below 10; inactive = the rest.

What follows are molecules tested on HCT-15 colon (assay: NCI-60 one-dose screen, 48 h (100 = growth as untreated, 0 = no growth, -100 = all killed)). Details: 10 µM unless noted.
In the case of CSc1nc(=S)c2nc(SC)n(-c3ccccc3)c2[nH]1, the growth is reported as 106% (inactive).
With O=c1[nH]cnc2c1ccn2C1OC(CO)C(O)C1O (centres undefined) the growth was 45.5% (inactive).
For COc1ccc(N(c2nc(-c3ccc([N+](=O)[O-])cc3)cs2)C(C)C)cc1, the growth was 88% (inactive).
COc1cc(NN=C(c2ccc(O)cc2)c2ccc(O)cc2)c([N+](=O)[O-])cc1[N+](=O)[O-] was tested, and the growth was 35% (inactive).
In the case of COc1ccc2nc3c(cc2c1)C(=O)CC(C(F)(F)F)C3 (centres undefined), the growth is reported as 37.8% (inactive).
In the case of CCOc1ccc(S(=O)(=O)Nc2ccc3c(c2)N(S(=O)(=O)CC)CCC3)cc1, the growth is reported as 89.9% (inactive).
In the case of O=C(Nc1ccc(C(=O)/C=C/c2ccc(N3CCOCC3)cc2)cc1)Nc1ccc([N+](=O)[O-])cc1, the growth is reported as 92.9% (inactive).
In the case of C=C(C)[C@@H]1CC[C@]2(C)[C@H](CC[C@@H]3[C@@H]([C@@](C)(O)CCC=C(C)C)CC[C@]32C)[C@@]1(C)CCC(=O)N1CCN(C)CC1, the growth is reported as -92.8% [100 µM] (active).
In the case of C=C(C)[C@@H]1CC[C@]2(COCCCN)CC[C@]3(C)[C@H](CC[C@@H]4[C@@](C)(CCCNCCCN)[C@H](C(=C)C)CC[C@]43C)[C@@H]12, the growth is reported as -53.4% [100 µM] (active).
With COc1cc2c(cc1OCCCN1CCN(CCCOc3cc4c(cc3OC)C(=O)N3C[C@H](F)C[C@H]3C=N4)CC1)N=C[C@@H]1C[C@@H](F)CN1C2=O the growth was 56.6% (inactive).
In the case of CC(C)c1ccc(/C=N/N=C(N)N)cc1, the growth is reported as 89.6% (inactive).
With CCCCCCCCCCCCCCCCCCNC(=S)N/N=C/c1ccc(OC)c(OC)c1 the growth was 88.4% (inactive).
For C=C(C)[C@@H]1CC[C@]2(C)[C@H](CC[C@@H]3[C@@H]([C@@](C)(O)CCC=C(C)C)CC[C@]32C)[C@@]1(C)CCC(=O)O, the growth was -15.9% [100 µM] (active).
With Cc1ccc(S(=O)(=O)Oc2ccc([N+](=O)[O-])cc2[N+](=O)[O-])cc1 the growth was 19% (inactive).
C=CCCCCOc1ccccc1-c1cnc(OCCCCC=C)n1C was tested, and the growth was 52.2% (inactive).
In the case of Cc1ncc(C(=O)Nc2ccc(CN3CCN(C)CC3)c(C(F)(F)F)c2)cc1C#Cc1c(N)ncc2ccc(C#N)cc12, the growth is reported as 28% (inactive).
For CCc1cccc(Cl)c1, the growth was 105% (inactive).
Cc1ccc(S(=O)(=O)N/N=C2\CC3CCC2(C)C3(C)C)cc1 (centres undefined) was tested, and the growth was 99.7% (inactive).
COc1ccc(C(C(=O)O)c2ccc(OC)cc2)cc1 was tested, and the growth was 99.4% (inactive).
For Fc1ccc(NC(=S)c2ccccc2)cc1, the growth was 102% (inactive).
c1cc2ccc3cc2cc1CNCCN1CCNCc2ccc4ccc(cc4c2)CNCCN(CCNC3)CCNCc2ccc3ccc(cc3c2)CNCC1 was tested, and the growth was 94.5% (inactive).
For Cn1cc(-c2nnc(-c3ccccc3)s2)c2cc(Br)cnc21, the growth was 77.6% (inactive).
In the case of CCOc1ccc2sc(NS(=O)(=O)c3ccc(N)cc3)nc2c1, the growth is reported as 107% (inactive).
In the case of COc1ccc2c(c1)C(C)Cc1c(Cl)ncnc1N2C (centres undefined), the growth is reported as 4.94% (active).
